Assay outcomes (PubChem BioAssay)
A selection: hits, their analogues and other compounds. The true share with any hit is near 19%.
DT40 TDP1 no CPT – qHTS for Inhibitors of human tyrosyl-DNA phosphodiesterase 1 (TDP1): qHTS in cells in absence of CPT; DT40 Tdp1-/- hTDP1 cells, no CPT, ATP luminescence, 48 h; Potency, µM (highest dose often 46.2 µM), for inactives: top-dose activity change, negative = growth inhibition, hits mostly inhibitors; 420,000 compounds, 15% hits; further: potency means the concentration at half of the fitted maximal effect; nearly all actives have a fitted effect of over 55% in size
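Luminescent ATP content (CellTiter-Glo) served as the growth readout. Knockout chicken DT40 cells expressing human TDP1 were exposed to compounds without camptothecin for a minimum 48 hr at 37 °C.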
HT1080-NT tox – kills 2HG-producing HT-1080-NT fibrosarcoma cells; HT-1080-NT fibrosarcoma viability, CellTiter-Glo ATP luminescence, 48 h; Potency, µM (highest dose often 46.1 µM), inactives show top-dose activity, negative = less viability, most hits filed as cytotoxic; 360,000 compounds, 1.6% hits;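 further: NT is the 2HG producing partner of a matched IDH1 knockdown line; potency means the concentration at half of the fitted maximal effect; 0% = DMSO-treated cells and -100% = media-only wells without cells; nearly all actives have a fitted effect of over 55% in size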
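HT-1080-NT fibrosarcoma cells (2HG-overproducing), 750 cells/well in RPMI with 5% FBS, dosed after 2 h and incubated 48 h at 37C. CellTiter-Glo luminescence normalized to DMSO and no-cell wells; concentration-response curves fitted and classed.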
HT1080 IDH1KD tx – kills HT-1080 cells with IDH1 knockdown; 360,000 compounds, 2% hits; AID 686971; HT-1080 IDH1 knockdown viability, ATP luminescence, 48 h; Potency, µM (doses to about 46.1 µM), inactives show at the top dose activity, negative = toxicity, hits mostly cytotoxic;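 further: potency means the concentration at half of the fitted maximal effect; 0% = DMSO wells and -100% = cell-free medium wells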
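% activity derives from luminescence (CellTiter-Glo), normalised to DMSO and no-cell wells. HT-1080-IDH1KD cells, 750/well, had 48 h compound exposure at 37 °C.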
uPA generation – inhibitors of cell surface uPA generation | cell surface uPA generation assay, qHTS | Potency, µM (doses to about 38.3 µM), for the others: at the highest dose activity change, negative = inhibition, hits mostly inhibitors | 330,000 compounds, 0.31% hits | AID 540303; active means well fitted inhibition curve with a large enough effect; inconclusive means small, poorly fitted or top-dose-only effect; inactive means no such curve, though single readings can be large or run the other way; tested in mouse RAW 264.7 cells; further: potency means the concentration at half of the fitted maximal effect; nearly all actives have a fitted effect of over 55% in size
DT40 TDP1 CPT – growth inhibition of DT40 Tdp1-/-;hTDP1 cells with camptothecin (screen for TDP1 inhibitors); chicken DT40 Tdp1-/-;hTDP1 cells + 20 nM CPT, ATP luminescence, 48 h; AID 686979; 420,000 compounds, 12% hits; Potency, µM (doses to about 46.2 µM), without a hit: at the highest dose activity change, negative = growth inhibition, hits mostly inhibitors; further: potency means the concentration at half of the fitted maximal effect; nearly all actives have a fitted effect of over 55% in size
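Chicken DT40 Tdp1-/- cells stably complemented with human TDP1 were seeded at 400 cells/well in medium containing 20 nM camptothecin, exposed to pin-transferred compounds, and grown at 37 °C for at least 48 hr. Viability was read as ATP luminescence.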
IL1B secr inh – inhibitors of inflammasome signaling (IL-1 beta secretion). activity change, % at 57.5 µM. THP-1 LPS/ATP IL-1B secretion, AlphaLISA, 16 h; hits give low values. 360,000 compounds, 4.7% hits; in the data active means activity change below about -50%; inconclusive means mostly about -30% to -49%
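THP-1 cells pretreated 1 hr with compounds (up to 57.5 uM final), then stimulated with LPS (250 ng/mL final) plus ATP (1.25 mM final); secreted IL-1B measured by AlphaLISA after 16 hr, decreased signal indicating inhibition.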
* = called active by the depositor; ? = inconclusive; · = no result given; [ ] = remark or other dose. Unless noted, the call rests on the fitted dose curve; in most records, active means well fitted curve in the direction sought with a large enough effect; inconclusive means small, poorly fitted or top-dose-only effect, or another doubt; inactive means no such curve, though single readings can be large; an effect the other way counts as inactive or inconclusive. Unless noted, on the % scale 0 is the no-effect control and ±100 the full control effect.

SMILES	DT40 TDP1 no CPT	HT1080-NT tox	HT1080 IDH1KD tx	uPA generation	DT40 TDP1 CPT	IL1B secr inh
COc1cc2sc3ccc(C#Cc4ccc(N)cc4)cc3c(=O)c2cc1OC	?	-29%	?	-5%	-23%	0
CC(C)(C)OC(=O)NCc1ccc(NC(=O)c2nc[nH]c2C(=O)Nc2cc(Br)ccc2F)cc1	13µM*	27%	14%	·	10µM*	?
O=C(NCc1cccnc1)c1[nH]c(C(F)(F)F)nc1-c1ccccc1	10%	10%	21%	·	-3%	37
CCCCN(CCCC)CCNC(=O)Cn1nc(CC)n2c(cc3sc(C)cc32)c1=O	16µM*	·	·	·	15µM*	·
O=C(NCc1ccc(Cl)cc1)C1CCCN1C(=O)Nc1ccc(F)cc1 (centres undefined)	9%	-4%	-12%	3%	-12%	-8
CCN1CCN(c2nc(-c3ccccc3Cl)nc3ccccc23)CC1	?	-4%	0%	9%	-20%	-14
CC1CN(C(=O)CN2C(=O)c3ccccc3S2(=O)=O)CC(C)O1 (centres undefined)	-11%	0%	1%	0%	-2%	18
Cc1ccccc1N1CC(c2nc3ccccc3n2Cc2ccc(Br)cc2)CC1=O (centres undefined)	16µM*	·	·	·	?	·
CCc1nc2ccc(C(=O)NCc3ccc4c(c3)OCO4)cn2c1N(C)C(=O)Cc1ccccc1	23µM*	30%	19%	·	-36%	5
CC(C)(C)Nc1nc(Cl)nc(NCc2ccccc2)n1	?	0%	-1%	0%	18µM*	1
COc1ccc(CN2CCN(S(=O)(=O)c3ccccc3)CC2)c(OC)c1	15µM*	3%	7%	·	?	16
N#Cc1ccccc1OCC(=O)NC(=O)NCc1ccco1	-5%	13%	13%	-2%	2%	0
CCN(CC)c1ccc(/C=N/N2C(=O)c3ccccc3C2=O)c(O)c1	-21%	12%	30%	-5%	-14%	7
O=C(c1ccc(Cl)cc1)n1nc(-c2ccco2)nc1NCc1cccs1	-10%	·	·	·	-1%	·
O=C(NC(Cc1ccccc1)C(=O)N1CCCCCC1)c1ccccc1 (centres undefined)	?	19%	15%	4%	-19%	-10
Cc1ccc(S(=O)(=O)N2CCCC2C(=O)OCc2ccco2)cc1 (centres undefined)	21µM*	-4%	?	-17%	15µM*	-20
C(=N\Nc1nc(Nc2ccccc2)nc(Nc2ccccc2)n1)/c1cccnc1	10µM*	-28%	-24%	4%	16µM*	-13
O=C1COc2ccc(C(=O)COC(=O)c3cc(S(=O)(=O)NCc4ccccc4)ccc3O)cc2N1	0%	-7%	3%	-26%	-3%	9
COc1ccc(OCCN2CCC(C(=O)NC(c3ccc(C)cc3)c3ccccn3)CC2)cc1 (centres undefined)	-15%	-2%	-2%	·	-28%	-27
CCOC(=O)c1ccccc1NC(=O)CSc1cc(C)[nH]c(=O)n1	-10%	·	·	·	-11%	·
CC(=O)N1CCc2cc(S(=O)(=O)CCC(=O)NCc3ccc(Cl)cc3)ccc21	21µM*	-19%	-13%	0%	?	-9
O=C(c1ccc(N2CCOCC2)c([N+](=O)[O-])c1)N1CCN(c2ccccc2)CC1	?	2%	-3%	2%	?	-16
CC(C)Cn1c(SCc2cccc(F)c2)nc2ccsc2c1=O	29µM*	·	·	·	15µM*	·
Cc1cc(C)n2nc(CNC(=O)c3ccc(Cl)cc3)nc2n1	-4%	·	·	·	-8%	·
CC1(C)CC(=O)C(N=Nc2ccc(C(F)(F)F)cc2[N+](=O)[O-])=C(O)C1	23µM*	11%	12%	0%	29µM*	·
SMILES	DT40 TDP1 no CPT	HT1080-NT tox	HT1080 IDH1KD tx	uPA generation	DT40 TDP1 CPT	IL1B secr inh
CC1(C)CC(=O)C2=C(C1)OC1=C(C(=O)CC(C)(C)C1)C2c1cccc([N+](=O)[O-])c1	16µM*	1%	1%	·	?	-14
CCc1ccccc1NC(=O)c1nn(-c2ccc(C)cc2)c(=O)c2c1c1ccccc1n2C	-5%	·	·	·	-7%	·
CCC(C)(C)n1nnnc1CN(Cc1cccs1)Cc1cc2cc(OC)ccc2[nH]c1=O	?	0%	0%	-5%	?	-9
CC1(C)CC(=O)C2=C(C1)OC1=C(C(=O)CC(C)(C)C1)C2c1ccc(O)c([N+](=O)[O-])c1	-12%	1%	4%	3%	?	3
CC(Sc1nc(-c2ccccc2)c(-c2ccccc2)[nH]1)C(=O)NCC1CCCO1 (centres undefined)	23µM*	-10%	-2%	·	?	6
O=C(C[n+]1cccc(Br)c1)c1cccc([N+](=O)[O-])c1	-20%	·	·	·	-1%	·
COCCNC(=O)CCc1c(C)n(C)c2cc(-c3cc(OC)c(OC)c(OC)c3)nn2c1=O	1%	·	·	·	-6%	·
CCN1CCN(c2sc(S(=O)(=O)CC)nc2S(=O)(=O)c2ccc(Cl)cc2)CC1	-10%	-2%	-12%	·	-3%	-66*
COc1ccc(C2=NOC(C(=O)N3CCN(c4ccccc4OC)CC3)C2)cc1 (centres undefined)	23µM*	14%	0%	2%	16µM*	20
CCOc1ccc(NC(=O)C(=O)NCCc2csc(-c3ccc(C)cc3)n2)cc1	-18%	·	·	·	-24%	·
CSc1ncc(C(=O)Nc2ccccc2C(F)(F)F)c(-c2ccccc2)n1	-19%	·	·	·	-26%	·
NC(=O)CSc1nc2ccccc2c(=O)n1-c1ccccc1	10%	4%	-17%	-3%	2%	6
CCN(CC)CCCCNc1ncc2cc(-c3cc(OC)cc(OC)c3)c(NC(=O)NC(C)(C)C)nc2n1	?	16µM*	9.2µM*	7.1µM*	?	0
CCOC(=O)N1CCN(C(=O)CS(=O)(=O)c2cn(Cc3ccc(Cl)cc3)c3ccccc23)CC1	16µM*	-3%	-2%	7%	23µM*	14
CC(C)CCNC1c2ccccc2C(=O)N1Cc1ccccc1 (centres undefined)	23µM*	5%	1%	-1%	-24%	2
COc1ccc(-c2cc(-c3ccccc3)nc(SC(C)C(=O)O)c2C#N)cc1 (centres undefined)	26µM*	-23%	?	-2%	?	18
O=C(c1ccc([N+](=O)[O-])cc1)N1CCN(C2=NS(=O)(=O)c3ccccc32)CC1	-5%	-8%	0%	-4%	-19%	9
O=C(N1CCN(Cc2ccc3c(c2)OCO3)CC1)C12CC3CC(CC(C3)C1)C2	?	5%	-3%	9%	?	-85*
CCN(CC)S(=O)(=O)c1ccc(O)c(C(=O)OCC(=O)N2CCCc3ccccc32)c1	-2%	4%	2%	·	-11%	12
Cc1[nH]n(-c2nc(-c3cccc([N+](=O)[O-])c3)cs2)c(=O)c1C	21µM*	1%	8%	3%	?	4
